SMILES strings stand for the structures. Out of some 2,400 compounds screened, about 1,800 (75%) were called active. Rule as the data show it: active = inhibition above about 22%; inactive = the rest. So high a share suggests a set chosen from earlier hits. Only a sample is shown.

In general, inhibition refers to the drop in the measured response relative to a control, in per cent.

The assay is described as follows: nonselective antagonists in TAAR1 counter-screen cells, counter-screen for hTAAR1 antagonist project, cell-based, fluorescence, calcium (AID 651780).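 Also: CHO-Ga16 host cells stimulated with ATP at an EC80 level; 0% = agonist EC80 plus vehicle and 100% = vehicle without agonist.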 As to conditions: counterscreen cell line, antagonist mode, at 3 µM, stronger effect = higher value. (Counterscreens check selectivity or assay interference.)
Take `C/C(=N\Nc1ncc(Cl)cc1Cl)c1ccc(S(=O)(=O)NCc2ccco2)cc1`: the inhibition was 28.7% (active).

As for `O=C(N/N=C/c1ccc(Cl)c(Cl)c1)c1ccc2nc[nH]c2c1`, the inhibition is 27.9% (active).

Take `CCOc1ccc(N2CC(C(=O)N/N=C/c3sccc3C)CC2=O)cc1` (stereo not given): the inhibition is 10.5% (inactive).

As for `COc1ccc(C2=NOC(Cn3nc(C(=O)NCc4ccc5c(c4)OCO5)cc3-c3ccccc3)C2)cc1` (stereo not given), the inhibition is 34.1% (active).

Regarding `Cc1ccccc1OCC(=O)Nc1ccc(N2CCN(C(=O)C(C)C)CC2)c(Cl)c1`, the inhibition was 43.2% (active).

In the case of `Cc1onc(-c2c(F)cccc2Cl)c1C(=O)Nc1cccc(S(=O)(=O)N2CCCCC2)c1`, the inhibition was 19.7% (inactive).

Turning to `CC(=O)n1cc([C@H]2C=C(C(=O)N3CCOCC3)O[C@@H](OCc3ccc(CO)cc3)C2)c2ccccc21`, the inhibition is 24.4% (active).

As to `CCc1ccc2c(c1)NC(=O)C2(C)Cc1ccc(OC(F)(F)F)cc1` (stereo not given), the inhibition is 4.79% (inactive).

With `O=C(Nc1ccccc1-c1nnn(CC(=O)N2CCN(c3ccccc3)CC2)n1)c1cccs1`, the inhibition was 36.9% (active).

Take `COc1cc2ccccc2cc1C(=O)Nc1ccc(NC(=O)c2cccs2)cc1`: the inhibition was 27.7% (active).

For `Clc1ccc(Nc2ncnc3c2nnn3Cc2ccccc2)cc1`, the inhibition was 9.4% (inactive).

With `C=CCC[C@H](Cc1ccc(F)cc1)C(=O)OC[C@H](C)NC(=O)[C@H](CC=C)CC(=O)N(CCO)Cc1ccccc1`, the inhibition is 27.6% (active).

Consider `O=C(CCc1ccccc1)Nc1cccc(-c2nnc(-c3ccco3)o2)c1`, for which the inhibition is 25.8% (active).

For the compound `Cc1ccc(NC(=O)c2ccc(CSc3ncnc4nc[nH]c34)cc2)c(C)c1`, the inhibition was 17.2% (inactive).

As for `O=C(COC(=O)c1ccccc1SCC(=O)N1CCCC1)Nc1ccccc1OC(F)F`, the inhibition is 27.2% (active).

Turning to `CCOC(=O)C1C(c2ccc(OC)c(OC)c2)c2c([nH][nH]c2=O)CC1(C)O` (stereo not given), the inhibition is 25.2% (active).

On to `CSc1nc(-c2ccccc2)nc(C(Cl)Cl)n1`, for which the inhibition was -4.34% (inactive).

For the compound `CC(C)(C)OC(=O)NCCCCCNC(=O)c1nc[nH]c1C(=O)NCc1ccccc1`, the inhibition is 22% (active).

As to `COc1ccc(CN(C)C(=O)c2cc(-c3ccc(C)cc3C)nc3ccccc23)c(OC)c1OC`, the inhibition was 28% (active).

Regarding `COC(=O)Cc1nnn2c1[C@H](C)[C@H](c1ccccc1[N+](=O)[O-])OCC2`, the inhibition is 5.35% (inactive).

As to `Fc1ccc(/C=N/Nc2nc(-c3cccnc3)nc3ccccc23)cc1`, the inhibition is 25.1% (active).

As for `O=C(NCCN1C(=O)S/C(=C\c2cccnc2)C1=O)c1ccc(S(=O)(=O)N2CCCC2)cc1`, the inhibition was 13% (inactive).

With `CCN=C1SC(CC(=O)Nc2ccc(C)cc2)C(=O)N1CC` (stereo not given), the inhibition is 29.4% (active).

For `COc1ccc(OC)c2[nH]c(=O)c(CCNC(=O)C(=O)c3c[nH]c4ccccc34)cc12`, the inhibition is 26.8% (active).

As for `CCOc1cc(/C=N/NC(=O)c2cc(-c3ccccc3)nc3ccccc23)ccc1O`, the inhibition was 19% (inactive).

Take `Cc1nn(-c2ccccc2)c(C)c1NC(=O)COC(=O)c1cc(Cl)ccc1O`: the inhibition was 32.8% (active).

In the case of `O=c1[nH]c(CSc2ncc(-c3ccc(F)cc3)n2Cc2ccco2)nc2ccccc12`, the inhibition is 29.8% (active).

As for `Cc1ccc2c(c1)N(CC(=O)NCCc1ccc(Cl)cc1)C(=O)c1cccnc1O2`, the inhibition is 22.1% (active).

As for `CC(C)Oc1cc(F)ccc1-c1cc(C(=O)Nc2ccc(F)cc2)[nH]n1`, the inhibition was 26.3% (active).

Take `Cc1ccc(C)c(N2CCN(C(=O)CCCCCn3c(=S)[nH]c4ccc(N5CCOCC5)cc4c3=O)CC2)c1`: the inhibition was 44.4% (active).

For `COC(=O)[C@@]1(Sc2ccc(C)cc2)CC(=O)N(c2cccc(SC)c2)[C@@H]1c1ccccc1`, the inhibition was 21.8% (active).

For `COC(=O)Cc1nnn2c1[C@H](C)[C@H](c1ccccc1Br)OCC2`, the inhibition is 0.66% (inactive).

As for `COc1ccc(C(=O)Oc2ccc(-c3nnco3)cc2)cc1S(=O)(=O)N1CCOCC1`, the inhibition was 25.1% (active).

Regarding `CC(=O)c1ccccc1OCc1ccc(C(=O)c2ccccc2)cc1`, the inhibition was 27% (active).

Consider `COc1cc(/C=C2/C(=O)ON=C2C)ccc1OCc1ccccc1F`, for which the inhibition is 57.1% (active).

In the case of `Cc1cccc(NC(=O)c2nc[nH]c2C(=O)NCC(=O)OCc2ccccc2)c1`, the inhibition is 26% (active).

For `O=C(NCc1ccc2c(c1)OCO2)c1c(-c2ccsc2)sc2ccccc12`, the inhibition was 21.1% (inactive).

`CC/C(=N/Nc1ccccc1)c1cnnc(SC)n1`: the inhibition was 16.8% (inactive).

With `COc1ccc2[nH]c(=O)c(CN(Cc3cccnc3)S(=O)(=O)c3ccccc3F)cc2c1`, the inhibition is 34.9% (active).

`CSCCC(NC(=O)COc1ccccc1)C(=O)OCC(=O)c1cc2ccccc2o1` (stereo not given): the inhibition was 24.2% (active).

Take `O=C(COC(=O)CCCSc1nc2ccccc2[nH]1)Nc1ccc(Oc2ccccc2)cc1`: the inhibition is 39.8% (active).

`Cc1ccc2cccc(OCCCOc3ccccc3CO)c2n1`: the inhibition was 20.3% (inactive).

As to `CNC(=O)c1ccsc1NC(=O)c1ccc(S(=O)(=O)N2CCc3ccccc32)cc1`, the inhibition was 32.3% (active).

In the case of `Cc1cc(Br)ccc1NC(=O)c1cnc(N2CCN(c3ccccn3)CC2)c2ccccc12`, the inhibition is 38.4% (active).

Regarding `CSc1ncnc2c1ncn2CC(=O)C1CCC2C3CCC4=CC(=O)CCC4(C)C3CCC12C` (stereo not given), the inhibition was 49.7% (active).

As to `O=C(OCC(=O)N(CCc1ccccc1)Cc1ccccc1)c1ccccc1[N+](=O)[O-]`, the inhibition was 33.2% (active).

On to `CC(=O)OCCN(CCCn1c(-c2ccncc2)nc2ccccc21)c1nc(-c2ccc(C)cc2)cs1`, for which the inhibition was 24.1% (active).

On to `COc1ccc(CCNC(=O)C(=O)NCC2OCCN2S(=O)(=O)c2ccc(OC)c(C)c2)cc1` (stereo not given), for which the inhibition is 23.7% (active).

As for `CSCCC(NC(=O)COc1ccccc1)C(=O)OCCOc1ccc(Br)cc1` (stereo not given), the inhibition was 21.9% (active).

On to `CCN1CCc2c(C#N)c(NCc3ccccc3)nc(NCCO)c2C1`, for which the inhibition is 5.04% (inactive).

`COc1ccc(N(CC(=O)N/N=C/c2cccs2)S(=O)(=O)c2ccc(OC)c(OC)c2)cc1`: the inhibition was 25.2% (active).

In the case of `O=C(O)c1ccc(NC(=O)c2cn(-c3ccccc3)nc2-c2ccc(Cl)cc2)cc1`, the inhibition is 36.1% (active).

With `O=C1c2ccccc2C(=O)N1CCC#Cc1ccc2cc(C3(O)CCCCC3)oc(=O)c2c1`, the inhibition was 44% (active).

For `Nc1nonc1-n1nnc(C(=O)N/N=C/c2c[nH]c3ccccc23)c1-c1ccccc1`, the inhibition is 29.3% (active).

Turning to `C=CCn1c(SCc2cccc(F)c2)nc2cc(C(=O)N3CCC(C(N)=O)CC3)ccc2c1=O`, the inhibition is 25.6% (active).

As to `COc1ccc(NC(=O)C2CCCN(S(=O)(=O)c3cccc4cccnc34)C2)cc1OC` (stereo not given), the inhibition was 29.3% (active).

`CCOc1ccc(NC(=O)N2CC=C(n3c(=O)[nH]c4ccccc43)CC2)cc1`: the inhibition is 19.3% (inactive).

With `COc1ccc(CC(=O)Nc2c(C(N)=O)oc3ccccc23)cc1`, the inhibition is 22.3% (active).

Take `CCOC(=O)C1=C(NC(=S)NC(=O)c2ccccc2)c2ccccc2CC1(C)C`: the inhibition was 24.8% (active).

Turning to `Cc1ccc(SCc2c(C(=O)N/N=C/c3cccnc3)nnn2-c2nonc2N)cc1`, the inhibition was 38.4% (active).

Regarding `O=C(N/N=C/c1ccc(OC(=O)c2ccccc2Cl)cc1)c1ccc(O)cc1`, the inhibition is 36.3% (active).

With `O=C(Nc1ccc(-c2nnc(-c3ccccc3)o2)cc1)c1ccc(Br)o1`, the inhibition is 16% (inactive).

Regarding `C[C@@H]1CN([C@@H](C)CO)S(=O)(=O)c2ccc(C#Cc3cccc(F)c3)cc2O[C@H]1CN(C)S(=O)(=O)c1cn(C)cn1`, the inhibition is 38.3% (active).

Regarding `COc1ccc(C(=O)Nc2ccccc2C(=O)N/N=C/c2ccc(O)c(OC)c2)cc1`, the inhibition was 38.3% (active).

With `COC(=O)c1sccc1NC(=O)c1cc(OC)c(OC)c(OC)c1`, the inhibition was 21.3% (inactive).

For the compound `CC(=O)Nc1ccc(NC(=O)COC(=O)C2CCC(C(C)(C)C)CC2)cc1` (stereo not given), the inhibition is 24.5% (active).

In the case of `COc1ccc(-c2cc(C(=O)N(C)Cc3ccc(OC)c(OC)c3OC)c3ccccc3n2)cc1OC`, the inhibition was 30.9% (active).

As for `COc1ccc(S(=O)(=O)N(CC(=O)NCc2ccco2)c2ccc(F)cc2)cc1`, the inhibition was 19.3% (inactive).

Take `O=C(NCC1CCCO1)c1cc2c([nH]c3ccccc32)c(-c2ccc(F)cc2)n1` (stereo not given): the inhibition is 30.9% (active).

Take `C[C@H](O)[C@@H]1C(=O)N2CCc3c([nH]c4c(-c5ccc6c(c5)OCO6)cccc34)[C@@H]2C[C@@H]1N(C)C(=O)c1ccco1`: the inhibition was 35.2% (active).

With `O=S1(=O)c2c(cccc2N2CCCCC2)O[C@H](COCc2ccccc2)CN1C1CC1`, the inhibition was 32.5% (active).

Regarding `COc1ccc(/C=C/C(=O)Nc2ccc(C34CC5CC(CC(O)(C5)C3)C4)cc2)cc1OC`, the inhibition was 37% (active).

In the case of `C[C@H](NC(=O)c1nc[nH]c1C(=O)NCC(=O)OC(C)(C)C)C(=O)OCc1ccccc1`, the inhibition was 23.6% (active).

As for `CC(=O)N1CCN(C(=O)c2cc(-c3ccc(Cl)s3)nc3ccccc23)CC1`, the inhibition is 26.1% (active).

For `Cc1nc(N2CCN(c3ccccn3)CC2)c2c(C)c(C(=O)Nc3ccc(F)cc3)sc2n1`, the inhibition is 36.4% (active).

With `CCCCNc1c(-c2cccc(Sc3ccc(OC)cc3)c2)nc2ccccn12`, the inhibition is 42.4% (active).

In the case of `Cn1c(C(=O)NCCc2ccsc2)cc2c(=O)n(C)c3ccccc3c21`, the inhibition is 27.8% (active).

As for `Cc1ccc(-n2c(C)cc(/C=N\NC(=O)CC(=O)NC(C)C)c2C)cc1`, the inhibition is 7.15% (inactive).

For the compound `COc1ccc(-c2nn(-c3ccccc3)cc2C(=O)Nc2nccs2)cc1OC`, the inhibition is 24.8% (active).

As for `COc1cc(SC#N)ccc1N=Cc1c(C)[nH]n(-c2ccc(C)cc2)c1=O`, the inhibition was 87.2% (active).

For `COc1ccc(-c2cc(C(=O)N(C)CC(=O)Nc3ccccc3Cl)c3ccccc3n2)cc1OC`, the inhibition is 27.4% (active).

Take `O=C(NCCN1CCOCC1)c1ccc(/C=C2\Sc3ccccc3N(Cc3ccc(F)cc3)C2=O)cc1`: the inhibition was 35.2% (active).

For `COc1ccc(-c2cc(C(=O)Nc3ccccc3O)c3ccccc3n2)cc1`, the inhibition is 32.2% (active).

For the compound `COc1ccc(Cl)cc1NC(=O)CCS(=O)(=O)c1cc2c(cc1C)NC(=O)CO2`, the inhibition was 23.5% (active).

With `N#Cc1cccc(NC(=O)COC(=O)c2ccccc2C(=O)c2ccc(Cl)c([N+](=O)[O-])c2)c1`, the inhibition was 36.1% (active).

For the origin of these results see PubChem BioAssay AID651780 (The Scripps Research Institute Molecular Screening Center, 2012).
